From PubChem
hNpr1 antagonist = blocks ANP-stimulated signaling of human Npr1 receptor. P16066. HEK293 hNpr1 GloSensor cGMP, ANP-stimulated luminescence. Potency, µM (titrated, usually from 46.3 µM), inactives show at the highest dose activity change, negative = inhibition, hits mostly inhibitors. 76,000 tested, 1.6% active; calls by dose curve; note: nearly all actives have a fitted effect of over 60% in size
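HEK293 cells stably expressing human Npr1 and cGMP GloSensor pGS-40F, loaded 2 h with 2% GloSensor reagent, given compound 30 min at room temperature. Luminescence read before and 20 min after 0.1 nM hNppA.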
HEK cytotox = cytotoxic compounds in HEK 293 cells; 94,000 tested, 6.6% active; HEK 293 viability, ATP luminescence (CellTiter-Glo), 48-72 h; Potency, µM (highest dose often 115 µM), for inactives: at the highest dose activity change, negative = cytotoxicity, actives largely listed as inhibitors; note: nearly all actives have a fitted effect of over 60% in size
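HEK 293 seeded at 250 cells/well receive compound via pintool. After 48 or 72 hr at 37 degree Celsius, 5% CO2 and 95% humidity, CellTiter-Glo is dispensed and luminescence read following 10 min at room temperature.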
GPT2 inhibitor = GPT2 alanine aminotransferase inhibition; 100,000 tested, 0.25% active; AID 1671188; Q8TD30; Recombinant GPT2, coupled pyruvate oxidase/HRP Amplex Red fluorescence; Potency, µM (top dose mostly 57.7 µM), inactives show at the top dose activity change, negative = inhibition, actives largely listed as inhibitors; note: nearly all actives have a fitted effect of over 60% in size
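Recombinant GPT2 (10ng/uL) with 250uM a-KG and 2mM L-alanine, 30 min at room temperature, in HEPES pH 7.5 buffer. Pyruvate detected by pyruvate oxidase/HRP/Amplex Red fluorescence after 30 min in the dark; AOA (50uM) as positive control.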
Luciferase inh = blocks purified firefly luciferase enzyme activity; P08659; purified P. pyralis luciferase, luminescence, biochemical; Potency, µM (highest dose often 115 µM), hits mostly inhibitors; 76,000 tested, 2.5% active; AID 1347043; note: nearly all actives have a fitted effect of over 65% in size
Target sequence (P08659 whole entry, looked up): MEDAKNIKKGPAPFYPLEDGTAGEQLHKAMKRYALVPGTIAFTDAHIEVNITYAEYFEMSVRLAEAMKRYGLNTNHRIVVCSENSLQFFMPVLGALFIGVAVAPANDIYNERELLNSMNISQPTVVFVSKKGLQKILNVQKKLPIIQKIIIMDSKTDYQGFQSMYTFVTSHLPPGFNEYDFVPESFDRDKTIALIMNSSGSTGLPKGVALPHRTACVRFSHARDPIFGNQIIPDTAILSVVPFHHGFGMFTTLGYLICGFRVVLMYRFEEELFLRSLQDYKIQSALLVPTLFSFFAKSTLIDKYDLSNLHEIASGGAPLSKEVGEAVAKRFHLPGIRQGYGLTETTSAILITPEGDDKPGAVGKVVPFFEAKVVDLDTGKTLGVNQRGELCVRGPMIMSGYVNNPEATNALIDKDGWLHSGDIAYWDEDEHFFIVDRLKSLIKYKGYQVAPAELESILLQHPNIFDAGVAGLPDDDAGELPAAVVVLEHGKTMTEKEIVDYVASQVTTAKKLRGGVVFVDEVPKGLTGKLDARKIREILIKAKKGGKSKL
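Luminescence read by CCD imaging after purified firefly luciferase (10nM final) was added to substrate buffer holding 10uM D-luciferin and 10uM ATP, pH 7.5, pre-dosed with compound.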
3T3 cytotox = cytotoxic compounds in NIH 3T3 cells. NIH 3T3 viability, CellTiter-Glo ATP luminescence, 48-72 h. Potency, µM (doses to about 96.7 µM), for the others: at the highest dose activity change, negative = cytotoxicity, usual class: inhibitors. 94,000 tested, 4.3% active. AID 1345082; note: nearly all actives have a fitted effect of over 55% in size
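Cytotoxicity is measured as loss of cellular ATP: NIH 3T3 cells (400/well) are exposed to compound for 48 or 72 hr at 37 °C, then CellTiter-Glo luminescence is imaged after 10 min at room temperature.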
Starred values were filed as active, the others as inactive; i = inactive; ? = inconclusive; . = not tested or not shown; ! = a repeat was not active; [ ] = another dose, or the depositor's remark. Only some compounds are listed: those with a hit (about 10% of all), similar ones and a draw of the others. Unless noted, calls come from the whole dose curve; as a rule, active = well fitted curve in the direction sought with a large enough effect; inconclusive = small, poorly fitted or top-dose-only effect, or another doubt; inactive = no such curve, though single readings can be large; an effect the other way counts as inactive or inconclusive. % is set by controls: 0 for no effect and ±100 for the full control effect; potency is the fitted concentration of half-maximal effect.

SMILES	hNpr1 antagonist	HEK cytotox	GPT2 inhibitor	Luciferase inh	3T3 cytotox
CCc1ccc(CN2CCC3CC(=O)NCCC3C2)cc1 (centres undefined)	.	i	-11%[88.5 µM]	.	i
O=C(CCC1CCCN(S(=O)(=O)c2ccccc2)C1)NCC1CCCCC1 (centres undefined)	?	?	i	i	?
Cc1noc(-c2ccn3c(CNC(=O)c4cc(F)ccc4F)nnc3c2)n1	7%	-14%	i	i	-8%
COc1ccc(NC(=O)c2ccc3nc(-c4ccccn4)oc3c2)cc1	.	25µM*	-3%	.	-39%
COCc1ccc2c(c1)c(OC(C)(C)C(=O)NC1CC1)nn2CCC(C)C	?	?	i	i	?
CC(C)CNC(=O)NC1CCN(C(=O)N2CC3CC(C2)[C@H]2CCCC(=O)N2C3)CC1 (some centres undefined)	1%	2%	3%	i	i
COc1cccc(CN2Cc3nc(-c4ccsc4)ccc3OCC2=O)c1	-11%[70.6 µM]	?	-21%[88.5 µM]	i	?
CSc1ccc(-c2cccc(CN3CCC(NC(=O)c4cccc(Cl)c4)CC3)c2)cc1	.	-15%	.	.	-15%
O=c1cc(C2=CCOCC2)oc2c(-c3cccc4[nH]ccc34)nccc12	-13%[70.6 µM]	40µM*	2%[88.5 µM]	i	?
O=C(NCC1CCNC1)C1CCN(c2nc(-c3ccccc3)nc3c2CCC3)CC1 (centres undefined)	1%	?	?	i	79µM*
COCC1CN(C(=O)CC2=CCCCC2)CC12CCNCC2 (centres undefined)	-4%	-4%	i	i	-8%
c1cncc(-c2cc3c(cn2)CN(Cc2ccncc2)CCN3)c1	-18%[70.6 µM]	?	1%[88.5 µM]	i	-17%[138 µM]
Cc1cc(C)c(CNC(=O)c2cc(-c3ccccc3F)cc3c2OCCN3C)c(=O)[nH]1	-18%[70.6 µM]	71µM*	1%[88.5 µM]	i	50µM*
COc1ccc(C(=O)N2CCC(CCn3c(C)cnc3-c3cccnc3)CC2)cc1	.	-30%	?	.	?
COc1ccc2nc3n(c2c1)[C@@H](CNCc1ccccc1)COC3	?	?	-10%[88.5 µM]	i	?
COc1ccc(Nc2ccnc(N3CCC(NC(=O)c4cccc(OC)c4)CC3)n2)cc1	.	35µM*	i	.	?
COc1cccc(-c2cc(C(=O)NCc3cccc(Cl)c3)c3cnn(C)c3n2)c1	.	?	.	.	22µM*
COc1ccc(C(=O)N2CCC(CC(=O)N3CCOCC3)C2)cc1OC (centres undefined)	.	i	i	.	i
c1cncc(Nc2cc3c(cn2)CN(Cc2ccc4[nH]ccc4c2)CCN3)c1	-23%[70.6 µM]	89µM*	-7%[88.5 µM]	40µM*	?
CC1=C[C@@H](CN2CCN(c3ncccn3)CC2)[C@H](C(C)C)C[C@H]1Cc1nnc(COc2ccc(F)cc2)o1	-25%	25µM*	i	i	40µM*
COc1cc(F)cc(-c2ncc3c(n2)OCCN(Cc2ccc(F)cc2F)C3=O)c1	?	?	-3%[88.5 µM]	i	?
COc1ccc(-c2cccc(C(=O)NCc3ccc(F)cc3)c2)nn1	.	89µM*	.	.	?
CNC(=O)CCn1ncc2cc(OC3CCc4cccc(-c5ccccc5F)c43)ccc21 (centres undefined)	?	?	3%[88.5 µM]	i	50µM*
COc1ccccc1-c1cccc(CN2CCCC(C(=O)N3CCCC3)C2)c1 (centres undefined)	.	?	0%	.	?
Cn1cc(-c2ccccc2)cc1C(=O)N1CCCC1	-1%	?	i	i	-10%
SMILES	hNpr1 antagonist	HEK cytotox	GPT2 inhibitor	Luciferase inh	3T3 cytotox
COc1ccc(CCC(=O)N2CC[C@@H]3COCCN(Cc4ccncc4)[C@@H]3C2)cc1	-12%	-4%	i	40µM*	?
Cc1ccc(-c2noc([C@@H]3Cc4nc[nH]c4CN3Cc3cccs3)n2)cc1	-18%[70.6 µM]	79µM*	-5%[88.5 µM]	28µM*	79µM*
CCC1Oc2ccc(NC(=O)c3ccccc3F)cc2CN(Cc2ccc3c(c2)OCO3)C1=O (centres undefined)	-5%	?	-6%	i	?
Cc1ccccc1-c1nccn2c(C3CN(Cc4ccc(O)cc4)C3)ncc12	4%[70.6 µM]	?	-10%[88.5 µM]	i	79µM*
CC1(CCCCc2ccccc2)COc2ccc(C(=O)NC3CCC(O)CC3)cc2N1 (centres undefined)	-5%[70.6 µM]	71µM*	-10%[88.5 µM]	i	79µM*
CC1(CO)CCCC2(C)C1C(OC(=O)c1ccccc1)C=C1C(=O)OCC12O (centres undefined)	.	.	-22%[27.3 µM]	.	.
Cn1ncc2c(C(=O)NCc3cccc(Cl)c3)cc(-c3ccccc3)nc21	.	-20%	i	.	-25%
Cc1csc(NC(=O)c2nc3c(o2)CCN(Cc2ccccc2)CC3)n1	-30%[70.6 µM]	56µM*	-25%[88.5 µM]	?	?
O=C1NCc2cc(-c3cc4c(ccn4Cc4ccncc4)c(N4CCOCC4)n3)ccc21	-14%[70.6 µM]	?	i	i	?
COCCNC(=O)c1cccc2c1CCN2C(=O)C1CC1	8%	-2%	-20%	i	2%
CCNC(=O)N1CCC(CCOC)(NS(=O)(=O)c2cc(OC)ccc2OC)CC1	.	-3%	-1%	.	-27%
CCCc1ncncc1C(=O)N1CCc2onc(-c3ccccc3F)c2C1	5%	-3%	i	i	0%
CSCCNC(=O)C1CCCN(c2nccc(Nc3ccccc3F)n2)C1 (centres undefined)	.	?	-10%	.	25µM*
CCc1cccc(NC(=O)c2cc3n(n2)CC(c2ccc(Cl)cc2)OC3)c1 (centres undefined)	?	?	-7%	i	?
C=CCN1C[C@H]2COc3ccccc3[C@H]2N(C(=O)OCC(C)C)CCC1=O	.	-27%	.	.	?
CCS(=O)(=O)N(C1CC1)C1CCOC2(CCN(C(=O)c3ccccc3)CC2)C1 (centres undefined)	-5%	0%	-1%	i	-26%
O=C(Nc1ccc(Cl)cc1F)c1ccccc1O	.	.	2%	.	.
CCc1nc2c(c(-c3ccc(OC)cc3)n1)CN(C(=O)c1ccccc1)CC2	.	1%	i	.	14µM*
COc1ccc(CNC(=O)N2CCC(c3noc(-c4ccccc4)n3)C2)cc1 (centres undefined)	?	45µM*	i	i	?
COC1CN(c2cccc(F)c2)C12CCN(C(=O)C1CCC1)CC2 (centres undefined)	3%	?	i	i	-19%
CC(C)c1nc2c(c(-c3ccc(O)cc3)n1)CCN(Cc1ccc(C(F)(F)F)cc1)CC2	5%	35µM*	-13%	i	40µM*
CC1(C)[C@H](Cc2cc(COc3ccccc3)on2)C[C@@H]1NC1CCOCC1	4%[70.6 µM]	?	5%[88.5 µM]	i	?
Cc1nn(-c2ccccc2)c2c1C(C1CC1)N(C1CN(C(=O)C3CCCC3)C1)C2=O (centres undefined)	.	45µM*	.	.	35µM*
